Screening data as filed in PubChem BioAssay.
Measles CPE: protection of cells from measles virus | Measles virus-infected cells, CPE protection, absorbance | 1.5% of 140,000 active | protection (pct of control), % at 4 µM; in the data active = protection mostly above about 24%, no sharp cut-off; inactive = mostly below about 26%
Phagocyt inh: inhibitors of macrophage phagocytosis | J774A.1 macrophage IgG-bead phagocytosis, imaging | inhibition, % at 5 µM | 0.07% of 110,000 active | AID 1029;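 active = inhibition above the mean of the plate negative controls plus 5 SD, cut at about 13% in these data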;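 also: phagocytic index as fraction of beads internalized from green versus red external bead signal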
sdo1 growth: restores growth of sdo1-depleted yeast. 0.21% of 140,000 active. AID 817. z-score at 10 µM. S. cerevisiae sdo1-depleted JHY4D growth rescue, OD600 30 h; active compounds read high; pdr5 snq2 efflux-pump mutant strain;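 active = z-score above 3 at both the 24 hr and the 30 hr optical density reads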
Large screens that a line does not name were inactive. Sampled rows, rich in hits. Any-hit rate of the full collection: about 1.8%.

COc1ccc(N2CC(C(=O)Nc3ccccc3C(=O)NCc3ccco3)CC2=O)cc1 (configuration not stated)	Measles CPE 35.3
O=C(NC1CCN(C(=O)N2c3ccccc3Sc3ccccc32)CC1)c1ccccc1F	Measles CPE 40.7 (no result: Phagocyt inh)
CN(C)c1nc(N)c([N+](=O)[O-])c(NCc2ccccc2)n1	none (no result: Phagocyt inh)
Cc1nn(-c2ccccc2)c(N)c1Sc1cccc([N+](=O)[O-])c1	none
C#CC(=O)N(c1cc(OC)ccc1OC)C(C(=O)NC1CCCC1)c1cccs1 (configuration not stated)	Phagocyt inh 72.6
COc1ccc(C2C3=C(CCCC3=O)Nc3nc(SCc4ccccc4)nn32)cc1OC (configuration not stated)	none
CCC(Sc1nc(-c2ccccc2)c(C#N)c(=O)[nH]1)C(=O)Nc1nnc(C)s1 (configuration not stated)	none
O=C(Nc1cccc(Cl)c1)Nc1cccc(Cl)c1	none (no result: Phagocyt inh)
Cc1ccc2n(n1)c(=O)c(Cc1ccccc1)c([O-])[n+]2-c1ccccc1	none
Cc1cc(C(=O)O)c(C)n1-c1ccccc1	Measles CPE 39.6
CCCCOC(=O)C1=C(C)Nc2ncnn2C1c1ccc(OC)c(OC)c1OC (configuration not stated)	none (no result: Phagocyt inh)
Cc1cc(C)c(C#N)c(SCSCc2ccccc2)n1	none
COc1ccc(N(C(=O)c2ccco2)C(C(=O)NC2CCCCC2)c2cccs2)cc1OC (configuration not stated)	none (no result: Phagocyt inh)
O=C(CCSc1ccc(Cl)cc1)N1CCN(c2ncccn2)CC1	none
Cc1cc(=O)oc(C)c1C(=O)NCCCN1CCN(c2ccc(F)cc2)CC1	Measles CPE 42.6 (no result: Phagocyt inh)
COCCN=C1Sc2nc3c(C)cccc3cc2CN1Cc1ccco1	none (no result: Phagocyt inh)
CC(=O)c1ccc(NC(=O)C2Cc3ccccc3CN2C(=O)c2ccccc2)cc1 (configuration not stated)	none
CCn1c(CN2CCN(c3cccc(C)c3C)CC2)n[nH]c1=S	none
COc1ccc(C2CC(O)(C(C)(C)O)NO2)cc1 (configuration not stated)	none
O=C(C(Cc1ccccc1)N1C(=O)c2ccccc2C1=O)N1CCc2ccccc21 (configuration not stated)	none (no result: Phagocyt inh)
O=C(Cn1cnc2ccc(Cl)cc2c1=O)c1cccs1	Measles CPE 52.2 (no result: Phagocyt inh)
Cc1c(C=O)c(=O)n(-c2ccccc2)n1-c1ccccc1	none
CCc1ccc(-n2c(=O)c3c(C)c(C(=O)N(C)C)sc3n(CC(=O)NCc3ccco3)c2=O)cc1	none
COC(=O)c1sc(=S)n(-c2ccccc2OC)c1N	Measles CPE 44 (no result: Phagocyt inh)
O=C(Cn1cnc2c(oc3ccccc32)c1=O)NCC1CCCO1 (configuration not stated)	Measles CPE 27.1 (no result: Phagocyt inh)
O=C(N/N=C/c1cccc([N+](=O)[O-])c1)C1CC(=O)N(c2ccc(Cl)cc2)C1 (configuration not stated)	Measles CPE 72.5
Cc1ccc(C)c(NC(=O)Cc2nc(CCl)cs2)c1	none
CCn1c(SCC(=O)N2c3ccccc3CCc3ccccc32)nnc1-c1ccc(OC)cc1	none (no result: Phagocyt inh)
COc1ccccc1OCC(=O)Sc1ccc(C)cc1	none
CCc1ccc(N2C(=O)C3C4CCC(C4=C(C)C)C3C2=O)cc1 (configuration not stated)	none
CCCNC(=O)Cn1cnc2sc(C(=O)Nc3cc(OC)c(OC)c(OC)c3)c(C)c2c1=O	none (no result: Phagocyt inh)
CCCCCNC(=O)c1ccccc1SC	none
CC1=Nc2nc(N3CCCCC3)c(C#N)c3c4c(nc(c23)N1)N(c1ccc(C(C)C)cc1)C(=O)C4	none
Cc1ccc(N(CC(=O)Nc2cccc(C)c2)S(=O)(=O)c2cccc3nonc23)cc1	none
CCc1nc(SCC(=O)Nc2cccc(C(F)(F)F)c2)c2c(=O)n(C)c(=O)n(C)c2n1	none
Cc1cc(C(=O)OCC(=O)Nc2ccc(F)cc2F)c(C)o1	Measles CPE 37.1
CC1=C(C(=O)Nc2ccccc2)C(c2ccncc2)C(C#N)=C(SCC(=O)NC(C)C)N1 (configuration not stated)	none
CCN(CC)c1ccc(NC(=O)CN2CCN(c3nc(C)cc(C)n3)CC2)cc1	none
CC(=O)OC(C#CCN1CCOCC1)c1ccccc1 (configuration not stated)	Measles CPE 46.3
CCN(c1ccccc1)c1ncnc2c1cnn2-c1ccccc1	Measles CPE 48.8
O=C(Oc1cccnc1)c1ccc([N+](=O)[O-])cc1	none
CC(C)C(NC(=O)c1ccc(C(C)(C)C)cc1)C(=O)OCC(=O)NC(=O)Cc1ccccc1 (configuration not stated)	none
COc1cc2c(cc1OC)CN(C(=S)Nc1c(C)cccc1C)CC2	none
CCCCNC(=O)C1C2C=CC(C2)C1C(=O)O (configuration not stated)	Measles CPE 38
Cc1cccc(Sc2c([N+](=O)[O-])ncn2C)n1	none (no result: Phagocyt inh)
O=C(c1ccc(Br)o1)N1CCN(C/C=C/c2ccccc2)CC1	Measles CPE 119
CCc1ccc(S(=O)(=O)NCc2cn3ccccc3n2)s1	none
COc1cc(/C=N/NC(=O)CNC(=O)c2ccc3c(c2)OCCO3)ccc1O	none (no result: Phagocyt inh)
O=C(NCC1CCCO1)C(c1cccs1)N(C(=O)c1ccc(-c2ccccc2)[nH]1)C1CCCC1 (configuration not stated)	Measles CPE 51.2
CCOc1ccc(-c2nnc(NC(=O)c3ccc(OCC(C)C)c(OC)c3)o2)cc1	Measles CPE 41.5 (no result: Phagocyt inh)
CCOc1ccc(NC(=O)CSc2nnc(-c3ccccn3)n2C)cc1	Measles CPE 54.5
CCc1ccc(C(=O)NC(C(=O)O)C(C)C)cc1 (configuration not stated)	Measles CPE 38.3
C=CCn1c(SCC(N)=O)nnc1-c1cccc(Br)c1	Measles CPE 34.7
CS(=O)(=O)N1CCN(c2ccc([N+](=O)[O-])c(NCc3ccc(Cl)cc3)c2)CC1	none
Cc1ccc(Cn2ccc(NC(=O)c3noc4c3CCCCC4)n2)cc1	Measles CPE 62
COc1ccc(N2CCN(CCNC(=O)c3c(C)cc(=O)oc3C)CC2)cc1	none (no result: Phagocyt inh)
CCOC(=O)c1sc(=S)n(-c2ccccc2OC)c1N	none
Nc1ccc(C(=O)OC2CCOC2=O)cc1[N+](=O)[O-] (configuration not stated)	none
C=CCn1c(CCCNC(=O)CCC)nc2ccccc21	none (no result: Phagocyt inh)
O=c1c2cc(Cl)ccc2[nH]c(=S)n1Cc1cccs1	none
Cc1ccc(O)c(-c2cc(C(=O)NCc3ccc4c(c3)OCO4)[nH]n2)c1	Measles CPE 29.2
O=C(COc1ccc(F)cc1)NNC(=O)c1cc2ccccc2oc1=O	none
O=C(CNc1cc(S(=O)(=O)N2CCCC2)ccc1OCC(F)(F)F)Nc1ccc(SC(F)F)cc1	none
CCOC(=O)N1CCC(N2C(=O)c3ccccc3C2Nc2cc(C(=O)OC)cc(C(=O)OC)c2)CC1 (configuration not stated)	none
C(#CCN1CCOCC1)COC(c1ccccc1)c1ccccc1	none (no result: Phagocyt inh)
CCOCCCn1cnc2c(c1=O)c1nc3ccccc3nc1n2-c1ccccc1	Measles CPE 42.6
CCCCN(CC(=O)NCc1ccc(Cl)cc1)S(=O)(=O)c1ccc2c(c1)OCCO2	none (no result: Phagocyt inh)
CCN(CC)S(=O)(=O)c1cccc(C(=O)Nc2ccccc2C(=O)N2CCOCC2)c1	Measles CPE 47
CCCCCNc1nc(-c2ccccc2)cs1	none (no result: Phagocyt inh)
Cc1ccc(NS(=O)(=O)c2ccc(Cl)c(NC(=S)NC(=O)C3CCCCC3)c2)cc1Cl	none
CCOc1ccc(/C=N/OCC(=O)NCc2ccc3c(c2)OCO3)cc1OC	none
